Measurements from PubChem BioAssay AID651593 (National Center for Advancing Translational Sciences (NCATS), 2012).
The whole screen tested about 1,100 compounds, of which about 860 (78%) were called active. About 19% were inconclusive and are not listed. Calls come from the whole dose curve; as a rule, active = well fitted activation curve with a large enough effect; inconclusive = small, poorly fitted or top-dose-only effect; inactive = flat fitted curve, though single readings scatter. The set was probably picked from earlier hits. The list shows a part of the results.

Assay: qHTS of Nrf2 Activators: Hit Validation in Primary Assay; note: nearly all actives have a fitted effect of over 70% in size
Conditions: Nrf2/ARE reporter cell assay; Potency: activation; series mostly up to 46.1 µM
Excerpt: Many diseases have some form of oxidative stress injury and ties to inflammation, causing a host of problems for the patient. The antioxidant response element (ARE) plays an important role in alleviating the harmful effects of oxidative stress. The antioxidant response element (ARE) is a transcriptional regulatory element involved in the activation of genes coding for a number of antioxidant proteins and detoxifying enzymes. These enzymes work in concert to protect tissues from oxidative insults and chemical toxicities in human hepatocytes and immune cells. The protective effects of ARE activation are primarily triggered through Nrf2 (NF-E2-related factor) binding to and activating AREs. It is known that Nrf2 controls the production of over 250 antioxidant and detoxification proteins (Hu et al., 2006), thereby protecting tissues by increasing cellular antioxidant content and suppressing inflammatory signaling pathways. The transcription factor Nrf2 is a central link between oxidative chemicals, such as phenolic antioxidants and electrophilic compounds, and the activation of ARE. Nrf2 levels are constitutively low as a consequence of its interaction with Keap1, which targets its degradation (Zipper and Mulcahy, 2002). Electrophiles react with key cysteine residues in Keap1, releasing Nrf2 and allowing its translocation to the nucleus. Once within the nucleus, Nrf2 complexes with coactivators such as p300, and binds to the AREs to induce gene transcription of cytoprotective enzymes, resulting in the prevention of toxicity. Activation of Nrf2 protects tissues by increasing cellular antioxidant content and suppressing inflammatory signaling pathways. Identifying novel and potent Nrf2 activators by using the AREc32 cell line to detect ARE activation by small molecules will lead to the identification and development of probes to study protective pathways in multiple tissues. These specific probes are essential to study the ARE pathway, and eventually to determine whether this pathway does activate genes that could protect against a host of diseases, including cardiovascular diseases, obesity, diabetes, Alzheimer's, and Parkinson's disease.
This project's aim is to identify novel and potent Nrf2 activators by using the AREc32 cell line to detect ARE activation by small molecules, which will lead to the identification and development of probes to study the ARE pathway.
NIH Chemical Genomics Center [NCGC]
NIH Molecular Libraries Probe Centers Network [MLPCN]
Assay Submitter (PI): Curtis Klaassen, University of Kansas Medical Center
Quantification of ARE activation after compound treatment was measured by the Steady-Glo Luciferase (R) assay system (Promega) in AREc32_fluc stable cells. The Steady-Glo reagent acts by cell lysis and generation of a luminescent signal proportional to ARE activation, through the luciferase reporter in the AREc32 stable cell line. AREc32_fluc cells were harvested from T225 flask and resuspended in phenol red free OPTI-MEM medium with 5% FBS. Then 5 microL of 200,000 cells/mL resuspended cells were dispensed into each well of white, solid bottom, 1536-well tissue culture-treated plates using a Multidrop Combi dispenser. After overnight culture at 37 degrees C with 5% CO2, a total of 23 nL of compounds at 5 selected concentrations from the MLSMR/Sytravon or positive control (40 uM stock of CDDO-IM and 2 mM of tBHQ) in DMSO was transferred to each well of the assay plate using a pintool (Kalypsys, San Diego, CA), and the plates were further incubated at 37 degrees C with 5% CO2 for 24 hours. After that, 2 microL of Steady Glo luminescent substrate mix (Promega) was added to each well. The plate was incubated at room temperature for 30 minutes. The plates were measured on a ViewLux plate reader (PerkinElmer) with clear filter.
Potency is the fitted concentration of half-maximal effect.

Potency, active:
Cc1ccc2cc3c(NC(=O)c4ccco4)nn(C)c3nc2c1 2.59 µM
CC(=O)Nc1ccc2nc(NC(=O)c3ccco3)sc2c1 4.11 µM
COC(=O)c1ccc2nc(-c3cccc(Br)c3)c(CC3CCCCC3)n2c1 13 µM
COC(=O)c1ccc2nc(-c3ccco3)c(Cc3cccc(Cl)c3)n2c1 23.1 µM
N#C/C(=C\C=C\c1ccccc1)C(=O)NCc1cccnc1 2.31 µM
CC(C)(C)c1csc(NC(=O)CCS(=O)(=O)c2ccc(F)cc2)n1 20.6 µM
Nc1ccc2c(Cl)cc(Cl)cc2c1 2.31 µM
CCN=c1scc(C)n1/N=C/c1ccsc1 7.31 µM
Cc1c(NC(=O)Nc2cccs2)cccc1[N+](=O)[O-] 11.6 µM
C/C(=N\NC(=O)c1cccc(S(=O)(=O)N2CCCC2)c1)c1ccco1 2.31 µM
Oc1ccccc1-c1csc(-c2ccccc2)n1 7.31 µM
COc1ccc(C2CC(c3cccs3)=Nc3ccccc3S2)cc1OC (configuration not stated) 20.6 µM
COC(=O)c1cc(S(=O)(=O)C(C)C)c(S(C)=O)s1 (configuration not stated) 20.6 µM
Cc1cc(NC(=O)Nc2cc(Cl)sc2Cl)no1 4.11 µM
COn1c(=O)c(-c2cccc(Br)c2)[n+]([O-])c2ccccc21 14.6 µM
O=[N+]([O-])c1ccccc1N/N=C/c1c[nH]c2ccccc12 2.59 µM
O=C(Nc1cccn2ncnc12)c1cccc(C(F)(F)F)c1 18.4 µM
CS(=O)(=O)c1nc(S(=O)(=O)c2ccc(Cl)cc2)c(N2CCN(CCO)CC2)s1 8.2 µM
O=C(/C=C/c1ccccc1)Nc1ncn[nH]1 3.66 µM
O=C(/C=C/c1ccco1)Nc1cccc(S(=O)(=O)N2CCOCC2)c1 8.2 µM
COc1ccc(O)c(-c2cc(-c3ccccc3Cl)[nH]n2)c1 2.91 µM
O=[N+]([O-])c1cc(Cl)cc2c1nc(NCCO)c1ccccc12 10.3 µM
O=C(NC(=S)Nc1cc([N+](=O)[O-])ccc1Cl)c1ccccc1 2.31 µM
COC(=O)c1c(NC(=O)c2ccco2)sc(C)c1C 2.59 µM
CCOC(=O)c1sc(NC(=O)c2ccco2)nc1C 2.59 µM
CCSc1ncc(Cl)c(C(=O)Nc2ccccc2)n1 4.61 µM
Cn1c(=O)c2nc(NCc3ccccc3)sc2n(C)c1=O 1.46 µM
CC(=NNC(=O)CSc1nc2ccccc2o1)c1ccco1 7.31 µM
c1ccc(-c2cc3c(ccc4nonc43)nn2)cc1 7.31 µM
Cc1cc(C)n(-c2nc3ccccc3c(=O)n2OCc2ccc(F)cc2)n1 1.84 µM
Cc1cccc(NC(=O)Nc2ccccc2[N+](=O)[O-])n1 8.2 µM
COc1cc(OC)cc(-c2nc3ccccc3s2)c1 13 µM
O=C1c2cccc3cccc(c23)C(=O)N1Cc1ccco1 5.17 µM
O=C(CC1S/C(=N/N=C/c2ccco2)NC1=O)Nc1ccccc1 (configuration not stated) 1.84 µM
Cn1c(NC(=O)/C=C/c2ccccc2)cc(=O)n(C)c1=O 20.6 µM
Cc1cc(NC(=O)c2ccccc2)nc2c1c(=O)oc1ccccc12 1.46 µM
CCOc1ccccc1NS(=O)(=O)c1c(C(=O)OC)sc2cccc(F)c12 14.6 µM
Nc1nc(Nc2cccc(Cl)c2)nc(NCCO)c1[N+](=O)[O-] 2.59 µM
Cc1csc2nc(NC(=O)c3ccccc3)sc(=O)c12 8.2 µM
Cc1cccc(C)c1OCC(=O)N/N=C/C=C/c1ccco1 0.517 µM
O=C1C(=Cc2ccccc2[N+](=O)[O-])Cc2ccccc21 4.61 µM
Clc1cccc(Cl)c1/C=N\Nc1nccs1 9.2 µM
COC(=O)c1sccc1NC(=O)c1ccccc1F 18.4 µM
N/C(=N\OC(=O)c1cc(Cl)ccc1Cl)c1cccnc1 2.59 µM
COc1ccc(C)c2sc(NC(=O)CCS(=O)(=O)c3ccccc3)nc12 4.11 µM
CC(=O)Nc1ccc(S(=O)(=O)c2ccnc3cc(Cl)ccc23)cc1 14.6 µM
COC(=O)c1sccc1NC(=O)Nc1ccc(Cl)c(Cl)c1 14.6 µM
O=C(NN/C(=N/S(=O)(=O)c1ccc(Cl)cc1)c1ccccc1)c1cccc(Cl)c1 9.2 µM
Cc1cc(C)c(C#N)c(OCC(=O)c2ccccc2)n1 5.17 µM
O=C(CSc1nc2ccccc2s1)N/N=C/c1ccco1 8.2 µM
O=[N+]([O-])c1ccccc1/C=N/Nc1nccnc1Cl 16.4 µM
Fc1cccc(Cc2c(-c3ccco3)nc3c4ccccc4ccn23)c1 2.91 µM
Cc1ccsc1-c1ccnc(-n2cccc2)n1 11.6 µM
Cn1c(N/N=C/c2cccs2)cc(=O)n(C)c1=O 2.59 µM
O=C1/C(=C\c2ccc(Cl)cc2)CCC1CNc1ccc(Cl)cc1 (configuration not stated) 3.66 µM
O=S(=O)(c1ccc(F)cc1)c1snnc1-c1ccccc1 18.4 µM
COc1cccc(-c2nc(-c3ccccc3)no2)c1 2.91 µM
O=C1CSC(=S)N1Cc1cccnc1 10.3 µM
Cc1nc2sc(C(=O)c3ccccc3)c(N)c2c2c1CCCC2 3.66 µM
O=C1S/C(=C\C=C\c2ccco2)C(=O)N1c1ccc(O)cc1 2.31 µM
O=c1cc(-c2ccccc2Cl)oc2c(Br)ccc(O)c12 6.51 µM
Cc1noc(C)c1COc1ccccc1C(=O)NNC(=O)c1ccccc1F 3.66 µM
O=C(Nc1nccc(-c2cccs2)n1)c1cccs1 2.59 µM
O=C(NCc1ccccc1)c1c(Cl)nc(Cl)c(Cl)c1Cl 2.91 µM

Potency, inactive:
O=C(CNC(=S)NC(=O)c1ccccc1Br)c1ccccc1
N/C(=N\OC(=O)c1cccc2ccccc12)c1cccnc1
Cc1sc(NC(=O)c2ccco2)c(CN2CCCCC2)c1C
COc1ccc([C@H]2Cc3cccc(O)c3C(=O)O2)cc1O
CCOc1c(Br)cc(C(N)=O)cc1OCc1ccccc1
